A selection: hits, their analogues and other compounds. The true share with any hit is near 2.3%.
uPA surface inh: inhibitors of cell surface uPA generation. 0.31% of 330,000 active. cell surface uPA generation assay, qHTS. Potency, µM (top dose mostly 38.3 µM), for inactives: at the highest dose activity change, negative = inhibition, most hits filed as inhibitors; active = well fitted inhibition curve with a large enough effect; inconclusive = small, poorly fitted or top-dose-only effect; inactive = no such curve, though single readings can be large or run the other way; tested in mouse RAW 264.7 cells; note: % is set by controls: 0 for no effect and ±100 for the full control effect; nearly all actives have a fitted effect of over 55% in size
FUS suppressor: rescues growth of FUS-expressing yeast | S. cerevisiae FUS-expressing, growth rescue, OD600, 24 h | Potency, µM (doses to about 76.6 µM), usual class: activators | 0.24% of 390,000 active | AID 1347120;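 note: plate controls were DMSO vehicle for no effect and reference control for full effect; nearly all actives have a fitted effect of over 55% in size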
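S. cerevisiae expressing FUS from galactose induction served as the toxicity model. Growth after 24hr at 30C, read as absorbance at 600 nm, indicates suppression of toxicity; compounds dosed at several concentrations.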
TDP43 rescue: inhibitors of TDP-43 toxicity in yeast; TDP-43 expressing yeast growth rescue, BacTiter-Glo, 24 h; AID 652104; 1.8% of 410,000 active; Potency, µM (titrated, usually from 46.1 µM), for the others: at the highest dose growth rescue (activation), usual class: activators; note: % of control where 0% means no effect; nearly all actives have a fitted effect of over 50% in size
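Luminescence from BacTiter-Glo reports growth of TDP-43-expressing yeast after 24 hr at 30 deg C with compound. Cells were raffinose-pregrown to mid-log, then seeded in galactose medium at OD600=0.02.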
BCR signal inh: inhibitors of chronic active B-cell receptor signaling; ABC-DLBCL IkBa-CBG/CBR reporter, luminescence ratio, 4 h; 0.05% of 340,000 active; Potency, µM (highest dose often 46.1 µM), for the others: at the highest dose activity change, negative = inhibition, hits mostly inhibitors; active = well fitted inhibition curve with a large enough effect in the signal ratio, with a control signal flat, not every such curve was filed as active; inconclusive = small, poorly fitted or top-dose-only effect, or effect the other way, or a change in a side signal; the % refers to the signal ratio;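 note: plate controls were basal doxycycline-induced cells for no effect and cells given 10 µM MG132 for full effect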
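TMD8 human ABC-DLBCL cells with doxycycline-inducible IκBα–green luciferase fusion and unfused red luciferase, in 0.5% FBS medium; compounds up to 46 uM, 4 h at 37C. Green/red luminescence ratio, filter-overlap corrected, fitted to concentration-response curves.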
aSyn rescue: alpha-synuclein toxicity inhibition in yeast. Yeast expressing alpha-synuclein, growth rescue, BacTiter-Glo, 24 h. Potency, µM (highest dose often 46.1 µM), for inactives: at the highest dose growth rescue (activation), most hits filed as activators. 0.14% of 370,000 active; note: % of control where 0% means no effect; nearly all actives have a fitted effect of over 65% in size
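Readout is rescue of growth in alpha-synuclein-expressing yeast, so inhibitors of toxicity appear as activators. Growth after 24 hr at 30 deg C in galactose medium is quantified by luminescence.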
Abeta yeast res: restores growth of yeast expressing A-beta42 peptide | yeast expressing A-beta42, growth rescue, OD600, 48 h; response scale: 0% DMSO, 100% iron-clioquinol control | Potency, µM (top dose mostly 46.1 µM), usual class: activators | 0.063% of 410,000 active; note: nearly all actives have a fitted effect of over 55% in size
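Yeast A-beta toxicity model in growth medium with pinned compounds, 48 h at 30 C; growth read as absorbance at 600 nm. Normalized to FeCl3/clioquinol equimolar mix (positive) and DMSO (negative).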
The depositor's hits bear a star; i = inactive; u = inconclusive; x = no result shown; [ ] = dose if it differs, or a comment. Unless noted, calls come from the whole dose curve; as a rule, active = well fitted curve in the direction sought with a large enough effect; inconclusive = small, poorly fitted or top-dose-only effect, or another doubt; inactive = no such curve, though single readings can be large; an effect the other way counts as inactive or inconclusive. Potency is the fitted concentration of half-maximal effect.

SMILES | uPA surface inh | FUS suppressor | TDP43 rescue | BCR signal inh | aSyn rescue | Abeta yeast res
CN(CC(=O)Nc1cccc2ccccc12)c1ccc(S(=O)(=O)N2CCOCC2)cn1 | 1% | i | 4% | 6% | 2% | i[9.22 µM]
Cc1nc2ccccn2c1C(=O)/C=C/c1cccc([N+](=O)[O-])c1 | u | i | 2.5µM* | 0% | -5% | i
CC(C)(C)C(=O)C(Cc1ccccc1Cl)n1cncn1 (stereo unspecified) | 5% | i | 7.1µM* | u | 30% | i
CCCCc1ccc(NS(=O)(=O)c2ccc(N3CCCCS3(=O)=O)cc2)cc1 | x | i | 0%[9.22 µM] | x | x | i
COc1ccccc1Nc1nc(-c2cccc([N+](=O)[O-])c2)cs1 | u | i | 22µM* | u | -20% | i
COc1nc(-c2ccccc2)c2cc(C)ccc2n1 | -5% | i | 13µM* | -3% | 5% | i
COc1ccc2c(CN(C)c3ccccc3)cc(=O)oc2c1 | -7% | x | 0% | 15µM* | -18% | i
CCN(CC)S(=O)(=O)c1ccc(C(=O)Nc2ccc(OCC(=O)N3CCOCC3)cc2)cc1 | 2% | i | -8% | -6% | -4% | i
O=C(O)CCCCCCCCc1cn(CCc2c[nH]c3ccccc23)nn1 | -7% | i | 13µM* | 3% | -10% | i
Cc1ccc(S(=O)(=O)NCCc2csc(-c3ccc(Cl)cc3)n2)cc1 | x | i | 20µM* | 12% | x | u
Cc1c(C(=O)NCc2ccc3c(c2)OCO3)sc(=O)n1Cc1ccc(S(C)(=O)=O)cc1 | x | i | 8% | x | 5% | i
Cc1cccc(CC(=O)NCCn2c(C)cc3ccccc32)c1 | 11% | i | 1% | 3% | 14% | i
CC(=O)N1N=C(c2cccc([N+](=O)[O-])c2)OC1c1ccccc1Cl (stereo unspecified) | -3% | i | 22µM* | 0% | 7% | i
CC(=O)N1N=C(c2cccc([N+](=O)[O-])c2)OC1(C)c1cccs1 (stereo unspecified) | -3% | i | u | 1% | 0% | i
COC(=O)c1ccc(CSc2nnc(Nc3ccccc3OC)s2)o1 | -23% | i | 18µM* | u | -8% | i
Cc1ccc(C(C)C)cc1OCC(=O)N/N=C/c1ccc2c(c1)OCCO2 | -2% | i | 13µM* | u | 0% | i
CCc1cccc(C)c1Nc1c(-c2ccc(N3CCOCC3)cc2)nc2ncccn12 | x | u | u | x | x | i
CC(C)N1C2OC(C3OC4C(O3)N(C(C)C)S(=O)(=O)N4C(C)C)OC2N(C(C)C)S1(=O)=O (stereo unspecified) | -3% | i | u | u | 7.1µM* | i
O=C(Nc1cccc(F)c1)Nc1ccccn1 | x | i | 15% | -3% | 8% | i
COc1ccc(/C=C/C(=O)OCCNC(=O)c2ccncc2)cc1OC | 3% | i | 13% | 0% | 4% | u
COc1ccc(Cl)cc1NC(=S)NCc1ccccn1 | -2% | x | 22% | 0% | 5% | i
CCCCC(O)(c1ccccc1)C(CN1CCOCC1)c1ccccc1 (stereo unspecified) | 11% | i | 1% | 1% | -4% | i
CCOc1ccc(C(=O)C(CCC(CN(C)C)C(=O)c2ccc(OCC)cc2)CN(C)C)cc1 (stereo unspecified) | 1.1µM* | i | 11% | u | 6% | i
Cc1oncc1-c1csc(-c2ccccc2Cl)n1 | -34% | i | 21% | -10% | 1% | i
O=C(O)c1cccnc1Sc1ccccc1 | 0% | x | -2% | 2% | -2% | i
